Here are results for 56 compounds from the supplement of paper PMC4683952.

Structures can show the parent of a compound that is named as a salt. Out of some 1,200 compounds screened, about 50 (4%) showed activity. The entries come from a sample that favours actives as a whole. A number with no mark means an inactive call. No stated cut-off is given here; in the data, all actives reach 1.3 or more but so do some inactives.

The experiment has as its system Lgr5 (MarsCy1-Lgr5-EGFP, U2OS). Kind of experiment: cell-surface Lgr5 expression (SCi1 fluorescence, background-subtracted) relative to WT DMSO (fold of DMSO control); higher = more Lgr5 at the plasma membrane, active = hit call of the paper. The conditions noted are these: U2OS MarsCy1-Lgr5-EGFP stable; treatment time: overnight; 16 µM; library: Johns Hopkins Clinical Compound Library.
As for `O=P([O-])([O-])[O-].O=P([O-])([O-])[O-].[Ca+2].[Ca+2].[Ca+2]` [Calcium phosphate tribasic], the “cell-surface Lgr5 expression” value is 0.836.

Take `CC1=CC(=C(c2ccc(N)cc2)c2ccc(N)cc2)C=CC1=N` [Basic fuchsin hydrochloride]: the “cell-surface Lgr5 expression” value was 1.12.

For `CC1(C)S[C@@H]2[C@H](NC(=O)COc3ccccc3)C(=O)N2[C@H]1C(=O)O`, the “cell-surface Lgr5 expression” value was 0.694.

Take `CC1(C)S[C@@H]2[C@H](NC(=O)COc3ccccc3)C(=O)N2[C@H]1C(=O)O` [Penicillin V (phenoxymethyl penicillinic acid)]: the “cell-surface Lgr5 expression” value is 1.08.

`NC[C@H]1O[C@H](O[C@H]2[C@H](O)[C@@H](O[C@H]3O[C@H](CO)[C@@H](O)[C@H](N)[C@H]3O)[C@H](N)C[C@@H]2N)[C@H](N)[C@@H](O)[C@@H]1O` [Kanamycin B sulfate salt]: the “cell-surface Lgr5 expression” value was 0.875.

With `CCNC(=O)CCC/C=C\C[C@@H]1[C@@H](/C=C/[C@@H](O)CCc2ccccc2)[C@H](O)C[C@@H]1O` [Bimatoprost], the “cell-surface Lgr5 expression” value was 1.06.

As to `C=C1c2c(Cl)ccc(O)c2C(O)=C2C(=O)[C@]3(O)C(O)=C(C(N)=O)C(=O)[C@@H](N(C)C)[C@@H]3[C@@H](O)[C@H]12.O=C(O)c1cc(S(=O)(=O)O)ccc1O` [Meclocycline sulfosalicylate salt], the “cell-surface Lgr5 expression” value is 0.705.

Regarding `Cc1scc2c1N(C(=O)CN1CCN(C)CC1)c1ccccc1NC2=O` [Telenzepine], the “cell-surface Lgr5 expression” value is 1.3 (active).

With `O=C([O-])CC(O)(CC(=O)[O-])C(=O)[O-].[Li+].[Li+].[Li+]` [Tri-lithium citrate], the “cell-surface Lgr5 expression” value is 1.06.

Take `Cc1cc(O)c(C(=O)N[C@@H](C(=O)N[C@@H]2C(=O)N3C(C(=O)O)=C(CSc4nnnn4C)CS[C@H]23)c2ccc(O)cc2)cn1` [Cefpiramide]: the “cell-surface Lgr5 expression” value is 0.869.

Take `CCSc1ccc2c(c1)N(CCCN1CCN(C)CC1)c1ccccc1S2` [Thiethylperazine malate]: the “cell-surface Lgr5 expression” value was 1.12.

On to `Cc1cc2c(OCC(CNC(C)(C)C)OC(=O)c3ccccc3)cccc2[nH]1` (stereo unspecified) [Bopindolol Maleate], for which the “cell-surface Lgr5 expression” value was 1.3.

`C[n+]1c2cc(N)ccc2cc2ccc(N)cc21.Nc1ccc2cc3ccc(N)cc3nc2c1` [Acriflavine hydrochloride]: the “cell-surface Lgr5 expression” value was 1.44.

On to `CO[C@@H]1[C@@H](O[C@@H]2O[C@H](C)[C@@H](O[C@H]3C[C@@](C)(O)[C@@H](OC(=O)CC(C)C)[C@H](C)O3)[C@H](N(C)C)[C@H]2O)[C@@H](CC=O)C[C@@H](C)[C@@H](O)/C=C/C=C/C[C@@H](C)OC(=O)C[C@H]1OC(C)=O` [Josamycin], for which the “cell-surface Lgr5 expression” value is 1.1.

Take `Nc1nc(Cl)nc2c1ncn2[C@H]1C[C@H](O)[C@@H](CO)O1` [Cladribine (2-chloro,2-deoxyadenosine)]: the “cell-surface Lgr5 expression” value is 0.832.

On to `O=c1[nH]c(=O)n([C@H]2C[C@H](O)[C@@H](CO)O2)cc1F` [Floxuridine (5-fluorodeoxyuridine)], for which the “cell-surface Lgr5 expression” value was 0.664.

On to `Nc1ncn([C@H]2C[C@H](O)[C@@H](CO)O2)c(=O)n1` [Decitabine (5-aza-2-deoxycytidine)], for which the “cell-surface Lgr5 expression” value is 1.47 (active).

Take `CCC(C(=O)OCCN(CC)CC)c1ccccc1` (stereo unspecified) [Butetamate (Butethamate)]: the “cell-surface Lgr5 expression” value is 1.2.

As to `CCN(CC)CCOCCOC(=O)C(CC)(CC)c1ccccc1` [Oxeladin citrate salt], the “cell-surface Lgr5 expression” value is 1.48 (active).

Regarding `CCN(CC)CC#CCOC(=O)C(O)(c1ccccc1)C1CCCCC1` (stereo unspecified) [Oxybutynin chloride], the “cell-surface Lgr5 expression” value was 0.687.

Consider `Cc1cc(/C=C/c2ccc3cc(N(C)C)ccc3[n+]2C)c(C)n1-c1ccccc1` [Pyrvinium pamoate], for which the “cell-surface Lgr5 expression” value was 1.09.

`C[Se]CCC(N)C(=O)O` [Seleno-D, L-methionine]: the “cell-surface Lgr5 expression” value is 1.08.

`CCCCCC(=O)O[C@]1(C(C)=O)CC[C@H]2[C@@H]3CCC4=CC(=O)CC[C@]4(C)[C@H]3CC[C@@]21C`: the “cell-surface Lgr5 expression” value is 1.11.

For `CC1(C)O[C@@H]2C[C@H]3[C@@H]4C[C@H](F)C5=CC(=O)CC[C@]5(C)[C@H]4[C@@H](O)C[C@]3(C)[C@]2(C(=O)CO)O1`, the “cell-surface Lgr5 expression” value is 1.55 (active).

For the compound `CC1(C)O[C@@H]2C[C@H]3[C@@H]4C[C@H](F)C5=CC(=O)C=C[C@]5(C)[C@H]4[C@@H](O)C[C@]3(C)[C@]2(C(=O)CO)O1` [Flunisolide], the “cell-surface Lgr5 expression” value was 1.47 (active).

Turning to `CC(=O)[C@H]1CC[C@H]2[C@@H]3CCC4=CC(=O)CC[C@]4(C)[C@H]3CC[C@]12C` [Progesterone], the “cell-surface Lgr5 expression” value is 1.16.

On to `CC(=O)[C@H]1CC[C@H]2[C@@H]3C[C@H](C)C4=CC(=O)CC[C@]4(C)[C@H]3[C@@H](O)C[C@]12C` [Medrysone (6-alpha-Methyl-11-beta-Hydroxyprogesterone)], for which the “cell-surface Lgr5 expression” value is 1.27.

For the compound `C[C@]12CCC(=O)C=C1CC[C@@H]1[C@@H]2[C@@H](O)C[C@@]2(C)[C@H]1CC[C@]2(O)C(=O)COC(=O)CCC(=O)O` [Hydrocortisone hemisuccinate monohydrate], the “cell-surface Lgr5 expression” value was 1.36 (active).

Take `CC(=O)OCC(=O)[C@H]1CC[C@H]2[C@@H]3CCC4=CC(=O)CC[C@]4(C)[C@H]3CC[C@]12C`: the “cell-surface Lgr5 expression” value was 1.01.

With `C[C@]12CCC(=O)C=C1CC[C@@H]1[C@@H]2[C@@H](O)C[C@]2(C=O)[C@@H](C(=O)CO)CC[C@@H]12` [Aldosterone], the “cell-surface Lgr5 expression” value is 1.55 (active).

Turning to `CCCCCC(=O)O[C@]1(C(C)=O)CC[C@H]2[C@@H]3CCC4=CC(=O)CC[C@]4(C)[C@H]3CC[C@@]21C` [Progesterone caproate (17alpha-hydroxyprogesterone)], the “cell-surface Lgr5 expression” value was 1.05.

For the compound `CC(=O)[C@@]1(O)CC[C@H]2[C@@H]3C[C@H](C)C4=CC(=O)CC[C@]4(C)[C@H]3CC[C@@]21C` [6α-Methyl-17α-hydroxy-progesterone (Medroxyprogesterone)], the “cell-surface Lgr5 expression” value was 1.45.

`CC(=O)O[C@]1(C(C)=O)CC[C@H]2[C@@H]3CCC4=CC(=O)CC[C@]4(C)[C@H]3CC[C@@]21C` [Hydroxyprogesterone acetate (17alpha-Acetoxyprogesterone)]: the “cell-surface Lgr5 expression” value was 1.21.

`NCCCC(N)(C(=O)O)C(F)F` (racemic): the “cell-surface Lgr5 expression” value was 1.18.

In the case of `[Br-].[K+]` [Potassium bromide], the “cell-surface Lgr5 expression” value is 0.93.

As to `CCOC(=O)[C@H](CCc1ccccc1)N[C@H]1CCc2ccccc2N(CC(=O)O)C1=O` [Benazepril hydrochloride], the “cell-surface Lgr5 expression” value is 0.872.

For the compound `O=S(=O)(O)CCS` [Mesna (2-Mercaptoethane Sulfonic Acid Sodium Salt)], the “cell-surface Lgr5 expression” value is 0.815.

As for `O=S(=O)(O)CCS` [Mesna (2-Mercaptoethanesulfonic acid)], the “cell-surface Lgr5 expression” value was 0.844.

On to `O=P([O-])(O)O.[Na+]` [Sodium phosphate monobasic], for which the “cell-surface Lgr5 expression” value is 1.11.

Turning to `[Na+].[O]=[Bi](=[O])[O-]` [Sodium bismuthate], the “cell-surface Lgr5 expression” value is 0.965.

With `CC1=C(C/C=C(\C)CCC[C@H](C)CCC[C@H](C)CCCC(C)C)C(=O)c2ccccc2C1=O` [Vitamin K1 (Phylloquinone, phytonadione)], the “cell-surface Lgr5 expression” value is 0.865.

For the compound `NS(=O)(=O)c1cc2c(cc1C(F)(F)F)NC(Cc1ccccc1)NS2(=O)=O` (stereo unspecified) [Bendroflumethiazide], the “cell-surface Lgr5 expression” value is 1.02.

Take `CCCC(O)C(CC)CO` (stereo unspecified) [Ethohexadiol (2-Ethyl-1,3-hexanediol)]: the “cell-surface Lgr5 expression” value was 1.04.

Regarding `Clc1ccc(CO/N=C(\Cn2ccnc2)c2ccc(Cl)cc2Cl)c(Cl)c1` [Oxiconazole nitrate], the “cell-surface Lgr5 expression” value is 0.871.

With `O=[N+]([O-])c1ccc(/C=N/O)o1` [Nifuroxime], the “cell-surface Lgr5 expression” value is 0.992.

Regarding `O.[Al+3].[Al+3].[Cl-].[OH-].[OH-].[OH-].[OH-].[OH-]` [Aluminum chlorohydrate], the “cell-surface Lgr5 expression” value was 0.754.

For `Cc1onc(-c2ccccc2)c1C(=O)N[C@@H]1C(=O)N2[C@@H]1SC(C)(C)[C@@H]2C(=O)O` [Oxacillin], the “cell-surface Lgr5 expression” value was 0.726.

As for `CC1(C)O[C@@H]2C[C@H]3[C@@H]4CCC5=CC(=O)C=C[C@]5(C)[C@H]4[C@@H](O)C[C@]3(C)[C@]2(C(=O)CO)O1`, the “cell-surface Lgr5 expression” value was 1.44 (active).

For the compound `C[C@]12C=CC(=O)C=C1CC[C@@H]1[C@@H]2[C@@H](O)C[C@@]2(C)[C@H]1CC[C@]2(O)C(=O)COP(=O)(O)O` [Prednisolone 21-phosphate, disodium salt], the “cell-surface Lgr5 expression” value was 1.41 (active).

With `C[C@H]1C[C@@H]2[C@H]([C@@H](O)C[C@@]3(C)[C@H]2CC[C@]3(O)C(=O)CO)[C@@]2(C)C=CC(=O)C=C12` [Methylprednisolone (6-alpha-Methylprednisolone)], the “cell-surface Lgr5 expression” value was 1.12.

Consider `CCC(=O)[C@@]1(C)[C@H](C)C[C@H]2[C@@H]3CCC4=CC(=O)C=C[C@]4(C)[C@H]3[C@@H](O)C[C@@]21C` [Rimexolone], for which the “cell-surface Lgr5 expression” value is 1.39 (active).

Consider `C[C@]12C=CC(=O)C=C1CC[C@@H]1[C@@H]2[C@@H](O)C[C@@]2(C)[C@H]1CC[C@]2(O)C(=O)COP(=O)(O)O` [Prednisolone sodium phosphate], for which the “cell-surface Lgr5 expression” value was 1.25.

Regarding `N[C@H]1C(O)O[C@H](CO)[C@@H](O)[C@@H]1O` (stereo partly specified) [Glucosamine], the “cell-surface Lgr5 expression” value was 1.06.

In the case of `c1ccc(Cc2nc3ccccc3[nH]2)cc1` [Bendazol (2-Benzylbenzimidazole)], the “cell-surface Lgr5 expression” value is 1.05.

With `N=C(N)N1Cc2ccccc2C(O)C1` (stereo unspecified) [4-Hydroxydebrisoquin], the “cell-surface Lgr5 expression” value was 1.07.

In the case of `Cc1cc2nc3c(=O)[nH]c(=O)nc-3n(C[C@H](O)[C@H](O)[C@H](O)COP(=O)(O)OP(=O)(O)OC[C@H]3O[C@@H](n4cnc5c(N)ncnc54)[C@H](O)[C@@H]3O)c2cc1C` [Flavin adenine dinucleotide], the “cell-surface Lgr5 expression” value is 1.01.
